ChEMBL document CHEMBL4513216, “Probing the Open Global Health Chemical Diversity Library for Multistage-Active Starting Points for Next-Generation Antimalarials” (ACS Infect Dis, 2020)
The whole screen tested about 65,000 compounds, of which about 2,100 (3.2%) showed an effect of 50% or more. The median lay at about -52%. Shown is part of a subset that was picked to be rich in strong results.

tested on: Plasmodium falciparum; experiment: Screen against P. falciparum Asexual Blood Stage (ABS), at 5uM; type: functional, Dd2; conditions: tested at 5 uM

Q: With `CN(C)C(=O)CN1CCc2ncnc(NC3CCC3)c2CC1` as the compound, how does the INHIBITION read?
A: -76.8%

Q: How did the INHIBITION turn out when `Cn1ccnc1CN1CCCN(C(=O)CC(C2CC2)C2CC2)CC1` was run?
A: -16.7%

Q: `CN(C)C(=O)c1cn[nH]c1C1(C)CCCN(Cc2ccccn2)C1` (stereo unspecified) was tested. Which INHIBITION did it give?
A: -73.2%

Q: With `CN(C)C(=O)N1CCC(c2nc3ccc(-c4ccccc4)cn3n2)CC1` as the compound, how does the INHIBITION read?
A: -52.3%

Q: How did the INHIBITION turn out when `O=c1cc(CN2CCCCC2c2cccc(F)c2)[nH]c2ncnn12` (stereo unspecified) was run?
A: -27.8%

Q: How did the INHIBITION turn out when `CCC[C@H]1CN(Cc2cc(C#N)n(C)c2C)C[C@@H]1N(C)C` was run?
A: 20.2%

Q: Which INHIBITION does the source give for `CN(C(=O)Cn1nc(-c2ccccc2)ccc1=O)C1CCS(=O)(=O)C1` (stereo unspecified) here?
A: -30.2%

Q: How did the INHIBITION turn out when `COCCN(CC1CCCN(C2Cc3ccccc3C2)C1)C(=O)CSC` (stereo unspecified) was run?
A: 1.3%

Q: With `CCOc1ccc(N(C)Cc2nnc(C)o2)cc1` as the compound, how does the INHIBITION read?
A: 27.1%

Q: Which INHIBITION does the source give for `CC(CN1CCCC1=O)NC(=O)c1ccc(C(F)(F)F)[nH]c1=O` (stereo unspecified) here?
A: -73.3%

Q: `O=C(Nc1ccccc1)c1n[nH]c(-n2cnnc2)n1` was tested. Which INHIBITION did it give?
A: -64.6%

Q: Which INHIBITION does the source give for `CCOc1ccc(N(C)Cc2nnc(C3CC3)o2)cc1` here?
A: 61.5%

Q: For `CC(=O)c1ccc(OCC(=O)NS(=O)(=O)c2ccc(C)s2)cc1`, which INHIBITION is on record?
A: -93.5%

Q: Which INHIBITION does the source give for `NC(=O)C1(c2cnccn2)CCCN1Cc1ccncc1` (stereo unspecified) here?
A: -58.5%

Q: With `CN1CCCCCC1C(=O)N1CCCN(c2ccccc2)CC1` (stereo unspecified) as the compound, how does the INHIBITION read?
A: 61.8%

Q: How did the INHIBITION turn out when `CC(=O)NCc1nnc2n1CCN(Cc1cccs1)C2` was run?
A: -56.1%

Q: Which INHIBITION does the source give for `O=C(CCc1ccsc1)NC1CCN(c2cccc(F)c2)CC1` here?
A: -55.7%

Q: How did the INHIBITION turn out when `COc1ccsc1C(=O)Nc1cc(CN2CCOCC2)ccc1C` was run?
A: -12.8%

Q: With `COc1cccc(-c2cc(NCCO)nc3[nH]ccc23)n1` as the compound, how does the INHIBITION read?
A: -62.1%

Q: For `Cc1cccc(C(=O)N2CCC[C@]3(C[C@@H](OCC4CC4)CO3)C2)n1`, which INHIBITION is on record?
A: -156%

Q: With `c1csc(CN2CCCN(c3ccc(Cn4ccnc4)cn3)CC2)c1` as the compound, how does the INHIBITION read?
A: -41.4%

Q: How did the INHIBITION turn out when `COc1ccc(CN2CCC(C(N)=O)CC2)cc1SC(F)(F)F` was run?
A: 63.5%

Q: With `O=C1NCCCc2[nH]c(Cc3cccc(Cl)c3)nc21` as the compound, how does the INHIBITION read?
A: -167%

Q: Which INHIBITION does the source give for `Cc1ccc(C(=O)NCCCNS(C)(=O)=O)cc1-n1cccc1` here?
A: -137%

Q: With `Cc1cc(-c2cccnc2)nc(C2CCCN2S(C)(=O)=O)n1` (stereo unspecified) as the compound, how does the INHIBITION read?
A: -29.8%

Q: `CC(CNC(=O)c1ccc(=O)[nH]n1)N1CCc2ccccc21` (stereo unspecified) was tested. Which INHIBITION did it give?
A: -120%

Q: Which INHIBITION does the source give for `CN(C)c1ncc(CNC(=O)Nc2ccc(C(F)(F)F)cc2)n1C` here?
A: 68.3%

Q: `Cc1cccc(CN2CCc3nnc(Cn4cccc4)n3CC2)n1` was tested. Which INHIBITION did it give?
A: 57.5%

Q: How did the INHIBITION turn out when `COC(=O)CNC(=O)c1nc(-c2ccccc2OC)c2cnccn12` was run?
A: -115%

Q: How did the INHIBITION turn out when `Clc1ccc2cccnc2c1CN1CCCC1Cn1cncn1` (stereo unspecified) was run?
A: 53.7%

Q: How did the INHIBITION turn out when `CC(C)c1ccc(CNC(C)c2ccc(S(C)(=O)=O)cc2)cc1` (stereo unspecified) was run?
A: 53.6%

Q: With `Cc1ccc(-c2cc(CN3CCc4cnc(C)nc4C3)on2)cc1` as the compound, how does the INHIBITION read?
A: -29%

Q: `COc1cc(NC2CCS(=O)(=O)CC2)ncn1` was tested. Which INHIBITION did it give?
A: -119%

Q: How did the INHIBITION turn out when `Cn1c(=O)c2c(n3ncnc13)NC(=O)CC2c1cccc(Br)c1` (stereo unspecified) was run?
A: -61.2%

Q: How did the INHIBITION turn out when `O=C(NCc1ccccn1)[C@@H]1COC[C@H]2CN(c3ncccn3)C[C@H]21` was run?
A: -20.1%

Q: `CC(C)N1CCc2[nH]nc(C(=O)N3CCN(C)CC3)c2C1` was tested. Which INHIBITION did it give?
A: 49.2%

Q: With `Cc1cc(C[C@@H]2CCC[C@H]2NCc2cccc(F)c2F)on1` as the compound, how does the INHIBITION read?
A: -58.5%

Q: Which INHIBITION does the source give for `O=S(=O)(C1CC1)N1CC[C@]2(C[C@@H](Oc3ncccc3F)CO2)C1` here?
A: -24.1%

Q: For `c1cc(-c2cncnc2)cc(-c2ccn(CC3CCNC3)n2)c1` (stereo unspecified), which INHIBITION is on record?
A: 13.9%

Q: For `CN1CCC(c2cccc(Cc3ccccc3)n2)CC1`, which INHIBITION is on record?
A: 3.76%

Q: For `NCC(c1ccc(Cl)cc1)N1CCc2sccc2C1` (stereo unspecified), which INHIBITION is on record?
A: 66.5%

Q: With `Cc1nn(CC(C)C)c(N(C)C)c1CNCc1ccc2c(c1)OCO2` as the compound, how does the INHIBITION read?
A: 54.6%

Q: For `O=C(NCC1(Sc2ccccc2)CC1)c1ccc(=O)[nH]n1`, which INHIBITION is on record?
A: -22.5%

Q: Which INHIBITION does the source give for `CC(C)Oc1ccccc1OCCN1C(=O)CCNC1=O` here?
A: -16.4%

Q: For `OC1CCN(Cc2cc3c(cc2Br)OCCO3)CC1`, which INHIBITION is on record?
A: -16.3%

Q: For `CN(C)C(=O)COC[C@]12COC[C@H]1CN(C1CCCC1)C2`, which INHIBITION is on record?
A: -77.5%

Q: `CC(C)NS(=O)(=O)c1ccccc1CNCc1cccc(O)c1` was tested. Which INHIBITION did it give?
A: 26%

Q: For `COc1ccc(C[C@@H]2CC[C@H](CN(C)C3CCN(C)CC3)O2)cc1`, which INHIBITION is on record?
A: 50.9%

Q: How did the INHIBITION turn out when `Cn1nc(COCC2CC2)c2c1CCN(Cc1cccs1)C2` was run?
A: -41.4%

Q: Which INHIBITION does the source give for `Cc1csc(CN2CC[C@H]3O[C@H](C(=O)Nc4cccnc4)CC[C@H]32)n1` here?
A: -18.1%

Q: How did the INHIBITION turn out when `CCN(CC)C(CNS(=O)(=O)c1ccc(C(=O)NC)cc1)c1ccco1` (stereo unspecified) was run?
A: -31.7%
